Experimental data published in PubChem BioAssay (Tox21).
Records with an inconclusive call do not appear. Active and inactive are the calls of the source. Unless noted, calls follow the shape of the dose curve; as a rule, active = well fitted curve in the direction sought with a large enough effect in the repeat runs; inconclusive = weak or mixed curves; inactive = no such curve, though single readings can be large; an effect the other way counts as inactive or inconclusive.

How the values were obtained:
[1] = biological target: Acetylcholinesterase (Homo sapiens) (UniProt P22303); assay: Acetylcholinesterase (AChE) small molecule antagonists: enzyme-based qHTS assay (AID 1347397; calls by dose curve; also: nearly all actives have a fitted effect of over 55% in size; also: potency is read from the fitted curve at half-maximal effect); details: Potency: AChE enzyme activity inhibition; outcome: AChE enzyme activity inhibition
Summary of the method: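 Enzyme inhibition was scored from DTNB-detected thiocholine formed by recombinant human AChE acting on acetylthiocholine. The 30 min compound preincubation and 10 min substrate reaction were both run at room temperature, with DMSO as vehicle control.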

[2] = biological target: Acetylcholinesterase (Homo sapiens) (UniProt P22303); assay: Acetylcholinesterase (AChE) small molecule antagonists: fluorescence cell-based qHTS assay (AID 1347398; calls by dose curve; also: nearly all actives have a fitted effect of over 50% in size; also: potency is read from the fitted curve at half-maximal effect); details: Potency: AChE activity; outcome: AChE activity
Summary of the method: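 Endogenous acetylcholinesterase of SH-SY5Y neuroblastoma cells is measured in situ. After overnight attachment and 30 min compound exposure, cells receive acetylthiocholine and Thiolite Green; fluorescence is read after 40 min at room temperature.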

[3] = biological target: Acetylcholinesterase (Homo sapiens) (UniProt P22303); assay: Acetylcholinesterase (AChE) small molecule antagonists: enzyme-based qHTS assay with human liver microsomes (AID 1347399; calls by dose curve; also: nearly all actives have a fitted effect of over 60% in size); details: Potency: qHTS inhibition; outcome: qHTS inhibition
Summary of the method: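 Recombinant human AChE (50 mU/mL in the enzyme mix) and human liver microsomes (0.25 mg/mL final) were preincubated with compound and NADPH (0.25 mg/mL final) for 30 min at 37 C. Acetylthiocholine/DTNB was then added; thiocholine was read colorimetrically after 10 min at room temperature.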

[4] = biological target: Cytochrome P450 2D6 (Homo sapiens) (UniProt P10635); assay: Cytochrome P450 Family 2 Subfamily D Member 6 (CYP2D6) small molecule antagonists: luciferase reporter qHTS assay (AID 1671196); also: nearly all actives have a fitted effect of over 50% in size; also: potency is read from the fitted curve at half-maximal effect; as to activity change, negative = inhibition: series mostly up to about 120 µM
Summary of the method: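 Read-out is luminescence from luciferin formed by CYP2D6 turnover of a proluciferin substrate, recorded as relative luminescence units. Reactions ran 1 h at room temperature after NADPH regeneration solution was added.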

[5] = biological target: Cytochrome P450 2C19 (Homo sapiens) (UniProt P33261); assay: Cytochrome P450 Family 2 Subfamily C Member 19 (CYP2C19) small molecule antagonists: luciferase reporter qHTS assay (AID 1671197); also: nearly all actives have a fitted effect of over 65% in size; also: potency is read from the fitted curve at half-maximal effect; as to activity change, negative = inhibition: series mostly up to about 120 µM
Summary of the method: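 Enzyme-substrate mix with proluciferin substrate (P450-Glo CYP2C19 system) preincubated with compounds 10 min at room temperature; NADPH regeneration solution added, 37C for 1 h; detection reagent stops reaction, luminescence read after 20 min. Ketoconazole positive control.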

[6] = biological target: Cytochrome P450 1A2 (Homo sapiens) (UniProt P05177); assay: Cytochrome P450 Family 1 Subfamily A Member 2 (CYP1A2) small molecule antagonists: luciferase reporter qHTS assay (AID 1671199); also: nearly all actives have a fitted effect of over 50% in size; also: potency is read from the fitted curve at half-maximal effect; as to activity change, negative = inhibition: series mostly up to about 120 µM
Summary of the method: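 P450-Glo CYP1A2, 1536-well qHTS: enzyme/proluciferin substrate + cpd (DMSO), 10 min RT; NADPH regen, 1 h RT; detection reagent, 20 min; luminescence, RLU.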

[7] = biological target: Voltage-gated inwardly rectifying potassium channel KCNH2 (Homo sapiens) (UniProt Q12809); assay: Human Ether-a-go-go-Related Gene (hERG) channel small molecule antagonists: fluorescence cell-based qHTS assay (AID 1671200);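 also: hERG-expressing U2OS cells given a thallium stimulus after FluxOR II dye loading; series mostly up to about 77 µM; nearly all actives have a fitted effect of over 50% in size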
Summary of the method: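 In this thallium-flux screen, overnight-cultured U2OS cells bearing the channel are dye-loaded in darkness for an hour, rested 10 min at room temperature, and then monitored kinetically at 480/540 nm for two minutes post-stimulus.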

[8] = biological target: Cytochrome P450 3A4 (Homo sapiens) (UniProt P08684); assay: Cytochrome P450 Family 3 Subfamily A Member 4 (CYP3A4) small molecule antagonists: luciferase reporter qHTS assay (AID 1671201); also: nearly all actives have a fitted effect of over 50% in size; also: potency is read from the fitted curve at half-maximal effect; as to activity change, negative = inhibition: series mostly up to about 120 µM
Summary of the method: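 CYP3A4 activity was followed with a P450-Glo proluciferin substrate. Test compounds in DMSO were preincubated 10 min; NADPH regeneration then ran 1 h, and light output was read 20 min after detection reagent.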

[9] = biological target: Cytochrome P450 2C9 (Homo sapiens) (UniProt P11712); assay: Cytochrome P450 Family 2 Subfamily C Member 9 (CYP2C9) small molecule antagonists: luciferase reporter qHTS assay (AID 1671198)
Summary of the method: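 P450-Glo proluciferin substrate with CYP2C9 enzyme; 10 min RT preincubation, then NADPH regeneration 1 h at 37C; luciferin detection reagent 20 min RT, luminescence in relative luminescence units.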
% is scaled to controls: 0 for no effect and ±100 for the full control effect.

Sequence of Cytochrome P450 2C9 (Homo sapiens) (P11712 whole entry, looked up): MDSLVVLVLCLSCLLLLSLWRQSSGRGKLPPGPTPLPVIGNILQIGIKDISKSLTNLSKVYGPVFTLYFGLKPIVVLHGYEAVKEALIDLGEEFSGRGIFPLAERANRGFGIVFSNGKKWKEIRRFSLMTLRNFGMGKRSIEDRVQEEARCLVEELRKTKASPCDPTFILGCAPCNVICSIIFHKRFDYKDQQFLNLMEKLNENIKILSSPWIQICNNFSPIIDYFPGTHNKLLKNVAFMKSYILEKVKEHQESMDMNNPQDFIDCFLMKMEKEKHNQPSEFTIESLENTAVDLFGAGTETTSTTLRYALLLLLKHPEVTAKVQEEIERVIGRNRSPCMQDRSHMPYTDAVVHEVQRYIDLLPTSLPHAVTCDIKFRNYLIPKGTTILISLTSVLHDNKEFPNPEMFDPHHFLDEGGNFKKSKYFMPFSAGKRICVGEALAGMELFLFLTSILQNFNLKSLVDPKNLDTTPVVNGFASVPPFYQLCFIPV
Sequence of Cytochrome P450 2C19 (Homo sapiens) (P33261 whole entry, looked up): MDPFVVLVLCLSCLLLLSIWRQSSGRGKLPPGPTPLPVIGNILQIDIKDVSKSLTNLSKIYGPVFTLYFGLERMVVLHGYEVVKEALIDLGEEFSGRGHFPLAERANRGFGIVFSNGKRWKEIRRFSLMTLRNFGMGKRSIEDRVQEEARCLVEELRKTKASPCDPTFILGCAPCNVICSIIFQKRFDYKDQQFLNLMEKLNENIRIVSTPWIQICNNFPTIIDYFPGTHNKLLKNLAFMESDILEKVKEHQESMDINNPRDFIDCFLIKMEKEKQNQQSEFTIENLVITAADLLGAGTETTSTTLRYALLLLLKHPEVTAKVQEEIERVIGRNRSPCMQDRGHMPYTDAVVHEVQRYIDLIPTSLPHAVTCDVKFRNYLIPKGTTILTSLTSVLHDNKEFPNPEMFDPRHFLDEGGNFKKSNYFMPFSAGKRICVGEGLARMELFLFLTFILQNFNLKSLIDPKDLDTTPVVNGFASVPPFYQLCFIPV
Sequence of Cytochrome P450 3A4 (Homo sapiens) (P08684 whole entry, looked up): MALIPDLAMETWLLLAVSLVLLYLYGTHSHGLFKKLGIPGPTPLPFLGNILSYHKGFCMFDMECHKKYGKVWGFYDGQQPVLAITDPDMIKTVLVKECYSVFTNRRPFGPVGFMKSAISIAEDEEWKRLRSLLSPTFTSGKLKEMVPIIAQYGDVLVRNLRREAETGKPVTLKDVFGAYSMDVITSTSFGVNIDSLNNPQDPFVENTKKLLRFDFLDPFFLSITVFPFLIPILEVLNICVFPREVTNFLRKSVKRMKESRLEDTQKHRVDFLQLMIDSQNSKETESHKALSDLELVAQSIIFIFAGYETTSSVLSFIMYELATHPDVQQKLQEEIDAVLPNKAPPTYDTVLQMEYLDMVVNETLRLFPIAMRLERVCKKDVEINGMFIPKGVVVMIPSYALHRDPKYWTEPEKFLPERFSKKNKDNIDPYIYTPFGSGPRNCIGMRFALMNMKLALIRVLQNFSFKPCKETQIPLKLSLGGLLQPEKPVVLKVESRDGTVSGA
Sequence of Acetylcholinesterase (Homo sapiens) (P22303 whole entry, looked up): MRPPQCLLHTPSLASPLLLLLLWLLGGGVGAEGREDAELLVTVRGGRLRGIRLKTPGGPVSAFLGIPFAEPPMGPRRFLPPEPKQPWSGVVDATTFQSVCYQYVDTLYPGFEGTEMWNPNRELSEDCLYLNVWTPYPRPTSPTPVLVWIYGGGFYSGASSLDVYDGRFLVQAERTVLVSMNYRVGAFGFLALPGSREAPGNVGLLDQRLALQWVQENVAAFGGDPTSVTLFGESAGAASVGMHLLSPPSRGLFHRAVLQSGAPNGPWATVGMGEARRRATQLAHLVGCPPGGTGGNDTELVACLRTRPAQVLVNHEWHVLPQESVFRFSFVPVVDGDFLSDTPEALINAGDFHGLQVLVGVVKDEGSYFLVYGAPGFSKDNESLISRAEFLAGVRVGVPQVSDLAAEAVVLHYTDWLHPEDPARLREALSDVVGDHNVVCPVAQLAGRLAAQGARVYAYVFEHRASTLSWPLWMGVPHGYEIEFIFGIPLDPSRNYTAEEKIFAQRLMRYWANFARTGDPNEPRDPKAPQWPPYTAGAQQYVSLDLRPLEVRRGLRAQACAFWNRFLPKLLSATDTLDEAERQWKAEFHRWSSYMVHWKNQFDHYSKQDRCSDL
Sequence of Cytochrome P450 2D6 (Homo sapiens) (P10635 whole entry, looked up): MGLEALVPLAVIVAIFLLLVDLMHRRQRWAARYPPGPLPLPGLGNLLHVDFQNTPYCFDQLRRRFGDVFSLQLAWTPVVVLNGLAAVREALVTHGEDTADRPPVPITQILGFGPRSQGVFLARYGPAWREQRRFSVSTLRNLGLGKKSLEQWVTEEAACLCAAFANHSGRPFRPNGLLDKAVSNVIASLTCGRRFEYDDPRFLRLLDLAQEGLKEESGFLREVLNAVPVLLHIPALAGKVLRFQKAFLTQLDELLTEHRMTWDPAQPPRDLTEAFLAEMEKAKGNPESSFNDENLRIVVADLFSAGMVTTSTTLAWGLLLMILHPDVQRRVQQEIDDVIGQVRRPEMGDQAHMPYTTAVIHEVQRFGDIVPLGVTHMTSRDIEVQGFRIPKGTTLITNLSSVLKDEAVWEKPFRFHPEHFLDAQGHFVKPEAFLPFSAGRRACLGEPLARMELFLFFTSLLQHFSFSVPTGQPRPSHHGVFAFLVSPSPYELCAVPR
Sequence of Cytochrome P450 1A2 (Homo sapiens) (P05177 whole entry, looked up): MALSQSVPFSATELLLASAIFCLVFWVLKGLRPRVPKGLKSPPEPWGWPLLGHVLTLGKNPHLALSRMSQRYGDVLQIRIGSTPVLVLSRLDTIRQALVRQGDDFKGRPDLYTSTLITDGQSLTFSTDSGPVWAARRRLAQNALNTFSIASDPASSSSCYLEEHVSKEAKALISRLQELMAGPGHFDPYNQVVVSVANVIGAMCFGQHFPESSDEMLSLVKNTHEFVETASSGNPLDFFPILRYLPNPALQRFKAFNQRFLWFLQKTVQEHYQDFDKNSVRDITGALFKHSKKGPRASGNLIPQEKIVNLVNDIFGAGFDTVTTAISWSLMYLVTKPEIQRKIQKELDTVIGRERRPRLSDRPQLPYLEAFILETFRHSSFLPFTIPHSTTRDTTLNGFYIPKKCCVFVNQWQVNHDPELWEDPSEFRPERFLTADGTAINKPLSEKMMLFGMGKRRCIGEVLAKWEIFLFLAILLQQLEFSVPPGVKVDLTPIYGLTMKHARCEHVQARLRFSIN
Sequence of Voltage-gated inwardly rectifying potassium channel KCNH2 (Homo sapiens) (Q12809 whole entry, looked up): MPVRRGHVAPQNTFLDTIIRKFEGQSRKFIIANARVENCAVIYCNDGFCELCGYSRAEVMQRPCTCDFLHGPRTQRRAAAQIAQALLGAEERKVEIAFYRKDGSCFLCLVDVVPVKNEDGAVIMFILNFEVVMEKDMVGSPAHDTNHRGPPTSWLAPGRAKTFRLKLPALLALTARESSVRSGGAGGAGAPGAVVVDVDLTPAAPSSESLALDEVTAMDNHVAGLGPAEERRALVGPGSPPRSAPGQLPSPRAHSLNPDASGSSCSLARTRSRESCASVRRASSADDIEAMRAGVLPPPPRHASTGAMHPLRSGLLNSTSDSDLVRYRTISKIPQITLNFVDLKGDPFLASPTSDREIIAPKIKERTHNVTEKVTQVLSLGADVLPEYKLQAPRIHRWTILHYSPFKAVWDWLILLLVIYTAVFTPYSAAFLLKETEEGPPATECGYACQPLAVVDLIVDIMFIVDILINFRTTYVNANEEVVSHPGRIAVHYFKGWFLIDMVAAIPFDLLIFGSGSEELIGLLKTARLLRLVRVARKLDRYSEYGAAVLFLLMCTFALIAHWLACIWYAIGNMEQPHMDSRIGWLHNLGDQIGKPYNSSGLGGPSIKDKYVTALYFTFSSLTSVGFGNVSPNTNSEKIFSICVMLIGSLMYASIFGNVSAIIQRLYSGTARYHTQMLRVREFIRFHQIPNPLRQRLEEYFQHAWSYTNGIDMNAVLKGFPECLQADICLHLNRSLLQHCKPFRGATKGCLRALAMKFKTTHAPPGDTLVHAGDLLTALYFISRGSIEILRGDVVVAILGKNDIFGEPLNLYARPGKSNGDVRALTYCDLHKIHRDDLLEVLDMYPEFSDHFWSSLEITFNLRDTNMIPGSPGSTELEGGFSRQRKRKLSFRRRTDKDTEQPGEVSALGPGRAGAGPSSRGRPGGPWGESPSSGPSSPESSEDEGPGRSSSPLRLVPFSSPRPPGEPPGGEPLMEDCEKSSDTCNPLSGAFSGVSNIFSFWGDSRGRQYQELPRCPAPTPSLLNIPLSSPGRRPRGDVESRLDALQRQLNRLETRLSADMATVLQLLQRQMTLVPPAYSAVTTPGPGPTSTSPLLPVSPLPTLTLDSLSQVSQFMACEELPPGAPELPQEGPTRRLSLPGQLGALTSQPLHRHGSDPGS

COC(=O)[C@@H](N)CCCN/C(N)=N/[N+](=O)[O-]
inactive: Potency [1] | Potency [2] | Potency [3] | Potency [4] | Potency [5] | Potency [6]

CC#Cc1cc(C)nc(Nc2ccccc2)n1
inactive: Potency [1] | Potency [2] | Potency [3] | Potency [4] | Potency [7]
active: Potency [5] 35.5 µM | Potency [6] 1.59 µM | Potency [8] 63.2 µM

ClC1=C(Cl)C2(Cl)C(CBr)CC1(Cl)C2(Cl)Cl (configuration not stated)
inactive: Potency [1] | Potency [2] | Potency [3] | Potency [4] | Potency [9] | Potency [6]

CCNP(=S)(OC)O/C(C)=C/C(=O)OC(C)C (configuration not stated)
inactive: Potency [1] | Potency [2] | Potency [3]
active: Potency [4] 31.7 µM | Potency [5] 0.0894 µM | Potency [6] 2.52 µM | Potency [8] 1.26 µM

ClCCN1CCCC1
inactive: Potency [1] | Potency [2] | Potency [3] | Potency [4] | Potency [9] | Potency [6] | Potency [7] | Potency [8]

CC(=O)CN(CC(C)=O)N=O
inactive: Potency [1] | Potency [2] | Potency [3] | Potency [4] | Potency [5] | Potency [8]

CNC(=O)NC(O)C(Cl)(Cl)Cl (configuration not stated)
inactive: Potency [1] | Potency [2] | Potency [3] | Potency [4] | Potency [9] | Potency [6] | Potency [7]

Clc1cc2c(cc1Cl)Oc1cc(Cl)c(Cl)cc1O2
inactive: activity change, negative = inhibition [1] 0.681% [at 0.435 µM] | activity change, negative = inhibition [2] 4.87% [at 0.439 µM] | activity change, negative = inhibition [3] -0.563% [at 0.435 µM] | activity change, negative = inhibition [4] -1.99% [at 0.435 µM] | activity change, negative = inhibition [5] -2.53% [at 0.435 µM] | activity change, negative = inhibition [7] 4.67% [at 0.29 µM] | activity change, negative = inhibition [8] -0.782% [at 0.435 µM]

ClCC1CO1 (configuration not stated)
inactive: Potency [1] | Potency [2] | Potency [3] | Potency [4] | Potency [9] | Potency [6] | Potency [7] | Potency [8]

CC(C)NCC(O)c1ccc([N+](=O)[O-])cc1 (configuration not stated)
active: Potency [4] 27.5 µM
inactive: Potency [1] | Potency [2] | Potency [3] | Potency [5] | Potency [6] | Potency [8]

COP(=O)(OC)O/C(C)=C/C(=O)N(C)C
inactive: Potency [3] | Potency [4] | Potency [5] | Potency [7]
active: Potency [1] 63.7 µM | Potency [2] 14.3 µM

CCCCCCCC(=O)Cl
active: Potency [5] 40.3 µM
inactive: Potency [1] | Potency [2] | Potency [3] | Potency [4] | Potency [6] | Potency [7] | Potency [8]

CN(C)CCc1c[nH]c2cccc(OP(=O)(O)O)c12
inactive: Potency [1] | Potency [2] | Potency [3] | Potency [4] | Potency [5] | Potency [6] | Potency [7] | Potency [8]

CCN(CC)CCOC(=O)C(O)(c1ccccc1)c1ccccc1
active: Potency [4] 3.47 µM
inactive: Potency [1] | Potency [2] | Potency [3] | Potency [5] | Potency [6]

O=C(Cl)/C=C/C(=O)Cl
inactive: Potency [1] | Potency [2] | Potency [3] | Potency [4] | Potency [5] | Potency [6] | Potency [7] | Potency [8]

CC(C)(N)Cc1ccccc1Cl
inactive: Potency [1] | Potency [2] | Potency [3] | Potency [5] | Potency [9] | Potency [7] | Potency [8]
active: Potency [4] 4.36 µM

CCCOC(=O)Cc1ccc(OCC(=O)N(CC)CC)c(OC)c1
inactive: Potency [1] | Potency [2] | Potency [3] | Potency [4] | Potency [5] | Potency [6] | Potency [7]

CCNc1nc(Cl)nc(NC(C)(C)C)n1
active: Potency [5] 35.6 µM | Potency [6] 11.2 µM
inactive: Potency [1] | Potency [2] | Potency [3] | Potency [4] | Potency [7]

CS(=O)(=O)Cl
inactive: Potency [1] | Potency [2] | Potency [3] | Potency [5] | Potency [9] | Potency [7]

COC(=O)c1ccc(CBr)cc1
active: Potency [4] 64 µM | Potency [6] 36 µM
inactive: Potency [1] | Potency [2] | Potency [3] | Potency [7]

O=C(Cl)C(Cl)Cl
inactive: Potency [1] | Potency [2] | Potency [3] | Potency [4] | Potency [9] | Potency [7] | Potency [8]

NC(=O)CS(=O)C(c1ccccc1)c1ccccc1 (configuration not stated)
active: Potency [5] 24.5 µM
inactive: Potency [1] | Potency [2] | Potency [3] | Potency [9] | Potency [6] | Potency [7] | Potency [8]

CCCCCCC(=O)CCCCCC/C=C/C[C@@H](O)[C@H](O)[C@@](N)(CO)C(=O)O
inactive: activity change, negative = inhibition [1] 0.415% [at 23.6 µM] | activity change, negative = inhibition [2] -0.579% [at 23.8 µM] | activity change, negative = inhibition [3] -0.169% [at 23.6 µM] | activity change, negative = inhibition [4] -0.222% [at 23.6 µM] | activity change, negative = inhibition [6] -0.0703% [at 23.6 µM] | activity change, negative = inhibition [7] 0.803% [at 15.8 µM] | activity change, negative = inhibition [8] 24.6% [at 23.6 µM]

COC(=O)c1ccccc1CS(=O)(=O)NC(=O)Nc1nc(OC)cc(OC)n1
inactive: Potency [1] | Potency [2] | Potency [3] | Potency [4] | Potency [7]

CCN(CCO)CCO
inactive: Potency [1] | Potency [2] | Potency [3] | Potency [4] | Potency [6] | Potency [7] | Potency [8]

CCC(C)(C#N)N=NC(C)(C#N)CC (configuration not stated)
inactive: Potency [1] | Potency [2] | Potency [3] | Potency [4] | Potency [6] | Potency [8]

CCOc1cc(OP(=S)(OC)OC)nc(CC)n1
inactive: Potency [1] | Potency [2] | Potency [3] | Potency [4] | Potency [8]

c1cncc([C@@H]2CCCCN2)c1
active: Potency [5] 39.9 µM
inactive: Potency [1] | Potency [2] | Potency [3]

O=c1[nH]c2ccccc2n1C1CCNCC1
inactive: Potency [1] | Potency [2] | Potency [3] | Potency [7]
active: Potency [4] 30.9 µM

S=C=S
inactive: Potency [1] | Potency [2] | Potency [3]
active: Potency [5] 44.3 µM | Potency [6] 39.5 µM

OCC(Cl)CCl (configuration not stated)
inactive: Potency [1] | Potency [2] | Potency [3] | Potency [4] | Potency [8]
active: Potency [6] 39.4 µM

Cc1ccc(-c2nc3ccc(C)cn3c2CC(=O)N(C)C)cc1
inactive: Potency [1] | Potency [2] | Potency [3] | Potency [5] | Potency [9] | Potency [7]
active: Potency [6] 27.5 µM
